According to PubChem BioAssay AID1851 (National Center for Advancing Translational Sciences (NCATS), 2009):
In all, about 16,000 compounds went through this assay and about 5,700 (36%) were called active. Another 24% or so got no clear call; they are omitted. Calls follow the shape of the dose curve; as a rule, active = well fitted curve in the direction sought with a large enough effect; inconclusive = small, poorly fitted or top-dose-only effect, or effect the other way; inactive = no such curve, though single readings can be large or run the other way. The list shows a part of the results.

These molecules were tested against Cytochrome P450 1A2 (Homo sapiens) (UniProt P05177) (assay: Cytochrome panel assay with activity outcomes). Settings: recombinant CYP, pro-luciferin dealkylation, luminescence, p450-cyp1a2; series mostly up to 57.1 µM.
Sequence of Cytochrome P450 1A2 (Homo sapiens) (P05177 whole entry, looked up): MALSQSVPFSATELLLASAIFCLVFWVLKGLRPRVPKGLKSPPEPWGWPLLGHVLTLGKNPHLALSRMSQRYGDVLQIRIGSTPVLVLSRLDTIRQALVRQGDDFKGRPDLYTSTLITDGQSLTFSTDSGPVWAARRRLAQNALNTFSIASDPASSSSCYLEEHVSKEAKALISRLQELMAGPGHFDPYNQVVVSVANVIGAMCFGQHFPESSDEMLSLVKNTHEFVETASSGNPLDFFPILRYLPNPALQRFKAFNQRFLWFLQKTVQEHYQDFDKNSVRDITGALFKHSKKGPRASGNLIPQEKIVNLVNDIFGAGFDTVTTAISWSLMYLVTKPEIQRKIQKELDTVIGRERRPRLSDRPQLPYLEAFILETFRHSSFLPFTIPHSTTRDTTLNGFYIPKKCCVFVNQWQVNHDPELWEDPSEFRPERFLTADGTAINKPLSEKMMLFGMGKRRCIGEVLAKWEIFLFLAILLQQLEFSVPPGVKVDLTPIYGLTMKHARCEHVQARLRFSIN
% is scaled to controls: 0 for no effect and ±100 for the full control effect.

Compound | activity, negative = inhibition | AC50
COCCNC(=S)NC1CC2CCCC(C1)N2Cc1cccs1 (stereo not given) | – | inactive
COc1ccc(-n2nc(C(F)(F)F)cc2-c2ccc(Cl)cc2)cc1 | – | 501 nM (active)
Nc1nc(N)c(N=Nc2ccc([As](=O)(O)O)cc2)c(=O)[nH]1 | -14.9% [at 2.29 µM] (inactive) | –
Cn1ccnc1 | – | inactive
C[N+]1([O-])[C@@H]2CC(OC(=O)[C@@H](CO)c3ccccc3)C[C@@H]1[C@H]1O[C@H]12 (stereo not given in full) | – | inactive
CC[C@@H]1[C@@H]2C[C@H]3[C@H]4N(C)c5ccccc5[C@@]45C[C@@H]([C@@H]2[C@@H]5O)N3[C@H]1O | – | inactive
COC(=O)N1CCC2(CCN(CC(C)C)CC2)CC1 | – | inactive
CC(C)c1c(CN(C)[C@@H](C)Cc2ccccc2)n(C)n(-c2ccccc2)c1=O | – | inactive
C=CCN1C[C@@H](C)N([C@H](c2ccc(C(=O)N(CC)CC)cc2)c2cccc(OC)c2)C[C@H]1C | – | inactive
C[C@]12CC[C@@H]3C(=CCc4cc(O)ccc43)[C@@H]1CCC2=O | – | 10000 nM (active)
C=CCN1CC[C@@]23c4c5ccc(O)c4O[C@H]2/C(=N\N=C2/CC[C@@]4(O)[C@H]6Cc7ccc(O)c8c7[C@@]4(CCN6CC=C)[C@@H]2O8)CC[C@]3(O)[C@@H]1C5 | – | inactive
CCCCc1ccc(C(=O)O)nc1 | – | inactive
Cc1ccc(C2CC(=O)C(C=NCCN3CCN(C(=O)Cc4ccccc4)CC3)=C(O)C2)cc1 (stereo not given) | – | inactive
COc1ccc2[nH]cc(C3=CCNCC3)c2c1 | – | 251 nM (active)
CC[C@@]1(c2ccc(N)cc2)CCC(=O)NC1=O | – | inactive
O=c1[nH]oc2c1CCNC2 | – | inactive
Oc1ccc2c3c1O[C@H]1c4oc5ccccc5c4C[C@]4(O)[C@H](C2)N(CC2CC2)CC[C@@]314 | – | inactive
NCC1(CC(=O)O)CCCCC1 | – | inactive
CNC[C@H](O)c1ccc(OC(=O)C(C)(C)C)c(OC(=O)C(C)(C)C)c1 | – | inactive
CC(C)[C@]1(O)[C@@H](OC(=O)c2ccc[nH]2)[C@]2(O)[C@@]3(C)C[C@@]4(O)O[C@@]5([C@H](O)[C@@H](C)CC[C@]35O)[C@]2(O)[C@]41C | -17.2% [at 2.29 µM] (inactive) | –
CCc1cc2c(nc1CC)CCN(CC/C(C)=N/OC)C2 | -0.582% [at 11.4 µM] (inactive) | –
COc1ccc2[nH]c(C(=O)c3ccccc3)cc2c1 | – | 100 nM (active)
Nc1ccc(CCN2CCN(c3cccc(C(F)(F)F)c3)CC2)cc1 | – | 10000 nM (active)
CCCN(CCC)[C@@H]1CCc2ccc(O)cc2C1 | – | inactive
COC(=O)Nc1nc2ccc(Sc3ccccc3)cc2[nH]1 | – | 794 nM (active)

Compound | activity, negative = inhibition | AC50
O=C(c1csnn1)N1CCC2(CC1)CN(Cc1ccncc1)C2 | – | 10000 nM (active)
O=NN(Cc1ccc(Cl)cc1)[C@@H](C(=O)O)c1ccccc1 | – | 5010 nM (active)
N=C1c2ccccc2CN1NC(=O)c1ccc(Cl)cc1 | – | inactive
CP(=O)(O)CCCN | – | inactive
O=c1c(O)c(-c2cc(O)c(O)c(O)c2)oc2cc(O)cc(O)c12 | – | 2000 nM (active)
CCNC(=O)[C@@H]1O[C@@H](n2cnc3c(N)ncnc32)[C@@H](O)[C@H]1O | – | inactive
CC(=Nc1c(C)n(C)n(-c2ccccc2)c1=O)c1c(O)n(Cc2ccccc2)c(=O)[nH]c1=O | – | inactive
Cc1cc2c(C(F)(F)F)cc(=O)oc2c2c1NCCC2 | – | 100 nM (active)
O=C1C=CC(=O)c2c1ccc1c2ccc2ccccc21 | – | 794 nM (active)
C/C=C1\C[N@@+]2(C)CC[C@@]34C(=C(C=O)[C@H]1C[C@H]32)Nc1ccccc14 | – | inactive
c1ccc(CCN2CCOCC2)nc1 | -3% [at 2.29 µM] (inactive) | –
C1C[C@@H]2CN(CCCN3CCOCC3)[C@@H](C1)O2 | -10.8% [at 11.4 µM] (inactive) | –
CCCc1cc2c(n1CCO)C(C)C1CN(C(=O)c3ccccc3)C(C)(C(=O)OC)C21 (stereo not given) | – | inactive
NC1=Nc2ccccc2Oc2ccccc21 | – | 12600 nM (active)
COc1cc([C@H]2c3cc4c(cc3[C@@H](O)[C@@H]3COC(=O)[C@H]23)OCO4)cc(OC)c1OC | – | inactive
Nc1nc2[nH]c(=O)cnc2c(=O)[nH]1 | – | inactive
CN1CCc2cc3c(cc2[C@@H]1O)OCO3 | – | inactive
CN1[C@@H]2CC[C@H]1CC(NC(=O)c1nn(C)c3ccccc13)C2 (stereo not given in full) | – | inactive
N[C@H](C(=O)O)c1cc(=O)[nH]o1 | – | inactive
C=C(C)CN1CC[C@@]23c4c5ccc(O)c4O[C@H]2c2[nH]c4ccccc4c2C[C@]3(O)[C@@H]1C5 | – | inactive
N[C@@]1(C(=O)O)CC[C@H](C(=O)O)C1 | – | inactive
CC(NCc1ccc(Cl)cc1)C(O)c1ccccc1 (stereo not given) | – | 14100 nM (active)
C=C1C/C(=C\C)C(=O)O[C@@H]2CCN3CC=C(COC(=O)[C@@]1(C)O)[C@H]23 | – | inactive
C[C@]12N[C@H](Cc3ccccc31)c1ccccc12 | – | inactive
NC[C@@H](Cc1ccccc1)P(=O)(O)O | -9.3% [at 11.4 µM] (inactive) | –

Compound | activity, negative = inhibition | AC50
C[C@]12CC[C@H](O)C[C@@H]1CC[C@H]1[C@H]2CC[C@]2(C)C(=O)CC[C@@H]12 | – | inactive
O=C1Nc2ccc(I)cc2/C1=C/c1cc(Br)c(O)c(Br)c1 | – | 794 nM (active)
CS(=O)(=O)O[C@H]1CN2CCC1CC2 | -18.7% [at 11.4 µM] (inactive) | –
COC(=O)Nc1nc2ccc(C(=O)c3cccs3)cc2[nH]1 | – | 1580 nM (active)
Cc1ccc(N(C)C(=O)Oc2cccc3ccc(C)nc23)cc1 | – | 12600 nM (active)
O=[N+]([O-])c1cc([As](=O)(O)O)ccc1O | – | inactive
CCN(CC)C1=NC(=[N+](CC)CC)c2ccccc21 | – | 15800 nM (active)
O=c1cccc2n1CC1CNC[C@H]2C1 | -5.12% [at 25.6 µM] (inactive) | –
C[C@H](CN(C)C)C(C#N)(c1ccccc1)c1ccccc1 | -3.45% [at 2.29 µM] (inactive) | –
CC(C)c1ccc(C(O)(C(=O)O)c2ccc(C(C)C)cc2)cc1 | -8.75% [at 11.4 µM] (inactive) | –
O[Si@](CCCN1CCCCC1)(c1ccc(F)cc1)C1CCCCC1 | – | inactive
c1ccc2c([C@@H]3CCN(CCN4CCOCC4)C3)c[nH]c2c1 | -9.42% [at 11.4 µM] (inactive) | –
Cc1c(C(=O)c2ccc3ccccc3c2)c2cccc3c2n1[C@H](CN1CCOCC1)CO3 | – | inactive
CCCCCCCCC(=O)NCc1ccc(O)c(OC)c1 | – | 12600 nM (active)
C[N+]1([O-])[C@H]2CC[C@H]1CC(OC(=O)[C@@H](CO)c1ccccc1)C2 (stereo not given in full) | 0.783% [at 2.29 µM] (inactive) | –
NC[C@H](O)c1cc(O)c(O)cc1F | – | inactive
C/C(O)=C(/C#N)C(=O)Nc1cc(Br)ccc1Br | – | 2510 nM (active)
O=c1oc(Cl)c(Cl)c2ccccc12 | – | 1000 nM (active)
Nc1ccc(S(=O)(=O)c2ccc(NCN3C(=O)NC(=O)C(=O)C3=O)cc2)cc1 | -12.8% [at 11.4 µM] (inactive) | –
Cc1cc(C)c(-n2c(O)c(C=NCCN3CCOCC3)c(=O)[nH]c2=O)c(C)c1 | – | inactive
CCOP(=O)(OCC)C(NC(C)=O)C(Cl)(Cl)Cl (stereo not given) | – | inactive
C(=NC12CN3CN(CN(C3)C1)C2)c1cccs1 | – | inactive
c1ccc(N2CCC3(CCNCC3)CC2)cc1 | – | inactive
COCCCNC(=S)NC1CC2CCCC(C1)N2Cc1cccs1 (stereo not given) | – | inactive
Clc1cncc(N2CCNCC2)n1 | – | 2000 nM (active)

Compound | activity, negative = inhibition | AC50
COc1ccc(C[C@@H]2NC[C@H](O)[C@@H]2OC(C)=O)cc1 | – | inactive
CC[C@@H]1CN2CCc3cc(OC)c(OC)cc3[C@H]2C[C@@H]1C[C@@H]1NCCc2cc(O)c(OC)cc21 | -7.35% [at 25.6 µM] (inactive) | –
CCCOc1ccc2[nH]cc(C3=CCNCC3)c2n1 | – | 126 nM (active)
COc1ccc(C[C@H]2c3cc(OC)c(OC)cc3CCN2C)cc1OC | – | inactive
COc1ccc2c(c1)CN([C@H](C)[C@@H]1CC[C@@H]3[C@H]4CC[C@H]5C[C@@H](O)CC[C@@]5(C)[C@H]4CC[C@]31C)CO2 | -17.9% [at 2.29 µM] (inactive) | –
C[C@@H]1O[C@H](O[C@@H]2C=C3CC[C@H]4[C@@H](CC[C@]5(C)[C@@H](c6ccc(=O)oc6)CC[C@]45O)[C@@]3(C)CC2)[C@@H](O)[C@H](O)[C@@H]1O | – | inactive
C[C@@]12CC[C@H]3[C@@H](CC=C4C[C@H](OS(=O)(=O)O)CC[C@]43C)[C@H]1CCC2=O | – | inactive
C[N+]1(C)CCc2cc3c(cc2[C@@H]1[C@@H]1OC(=O)c2c1ccc1c2OCO1)OCO3 | – | inactive
CC(C)(C)NC[C@H](O)c1ccccc1Cl | – | inactive
COC(=O)[C@@H](N)CCCN=C(N)N[N+](=O)[O-] | – | inactive
O=C(Cc1ccc(Cl)c(Cl)c1)N1CCCC[C@H]1CN1CCCC1 | – | inactive
c1ccc(N2CC3(CCNCC3)C2)cc1 | – | inactive
CC[C@@H]1CN2CCc3cc(OC)c(OC)cc3[C@H]2C[C@@H]1C[C@@H]1NCCc2cc(OC)c(OC)cc21 | – | inactive
N=C1c2ccccc2CN1NC(=O)c1ccc(F)cc1 | – | inactive
CCCCc1ccc2nc(NC(=O)OC)[nH]c2c1 | – | 501 nM (active)
NC(=O)c1ncn([C@H]2O[C@@H](CO)[C@@H](O)[C@@H]2O)n1 | – | inactive
CC(=O)c1ccc2c(c1)N(CCCN(C)C)c1ccccc1S2 | – | 1580 nM (active)
O=C(Nc1cccc(C(F)(F)F)c1)c1cccn(Cc2ccc3c(c2)OC(F)(F)O3)c1=O | – | 3160 nM (active)
N[C@H](Cc1ccc2oc3cc(=O)c4ccccc4c-3nc2c1)C(=O)O | – | 1260 nM (active)
COc1cc(CCN)ccc1O | – | inactive
COc1cc(CNC(=O)CCCC/C=C\C(C)C)ccc1O | – | 1580 nM (active)
O=C(O)CC[N+](=O)[O-] | – | inactive
O=c1ccc2[nH]cc(C3=CCNCC3)c2[nH]1 | – | inactive
CCN1C[C@@]2(COC)CC[C@H](OC)[C@]34[C@@H]1[C@]1(OCO[C@@]15C[C@@H](OC)C1C[C@H]3[C@H]5[C@@H]1OC)[C@H](O)[C@@H]24 | 0.342% [at 25.6 µM] (inactive) | –
C[C@@]12CC[C@H]3[C@@H](CCC4=CC(=O)CC[C@]43C)[C@H]1CC[C@H]2C(=O)CO | – | inactive
